Test results taken from PubChem BioAssay (NCI).
About 79,000 compounds went through this panel and 15% of them were active in at least one assay; those are over-represented in the sample as a whole. The source made the active and inactive calls. Cut-off read from the data, not from the text of the source: active = growth inhibition above about 70%; inactive = the rest.

How the values were obtained:
[1] = NCI Yeast Anticancer Drug Screen. Data for the rad50 strain (AID 155);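 note: 0% = growth of vehicle-only cultures of the same strain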; details: S. cerevisiae rad50 strain growth inhibition; at 50.0 µM; active compounds read high
Summary of the method: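 Compounds were tested on a yeast strain with an engineered DNA damage repair alteration; the reported value is growth inhibition normalised to vehicle treatment.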

[2] = NCI Yeast Anticancer Drug Screen. Data for the mec2-1 strain (AID 157); details: S. cerevisiae mec2-1 strain, at 50.0 µM, active compounds read high
Summary of the method: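 Test agents were screened against the mec2-1 yeast strain, with defined DNA repair or cell cycle alteration. Growth was scored as inhibition against vehicle-only controls.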

[3] = NCI Yeast Anticancer Drug Screen. Data for the sgs1 mgt1 strain (AID 161);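 note: 0% = growth of cultures given vehicle only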; details: S. cerevisiae sgs1 mgt1 strain, at 50.0 µM, active compounds read high
Summary of the method: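 Genetically altered yeast, compound exposure, growth inhibition relative to vehicle.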

[4] = NCI Yeast Anticancer Drug Screen. Data for the bub3 strain (AID 167); details: S. cerevisiae bub3 mutant strain, at 50.0 µM, active compounds read high
Summary of the method: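 Growth of a checkpoint-deficient yeast mutant is measured after compound exposure. Values represent inhibition relative to vehicle.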

[5] = NCI Yeast Anticancer Drug Screen. Data for the mlh1 rad18 strain (AID 175); details: S. cerevisiae mlh1 rad18 strain growth inhibition; at 50.0 µM; active compounds read high
Summary of the method: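 In this whole-cell yeast screen, a strain with altered DNA damage repair is challenged with compound, and its growth is measured against matched vehicle-treated controls.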

[6] = NCI Yeast Anticancer Drug Screen. Data for the cln2 rad14 strain (AID 165);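 note: 0% = growth equal to vehicle treated cultures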; details: S. cerevisiae cln2 rad14 strain, at 50.0 µM, active compounds read high
Summary of the method: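 Growth of compound-exposed yeast (cln2 rad14 genotype) measured and expressed as inhibition relative to vehicle.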

Measured: growth inhibition

C=C(S(=O)(=O)CC)S(=O)(=O)CC
inactive: [1] 28.9% | [2] -7.75% | [3] -3.8% | [4] -6.5% | [5] 4.4%

CCSC1=C(SCC)C(=O)C(SCC)=C(SCC)C1=O
inactive: [1] -1.25% | [2] 16.1% | [3] 13.9% | [4] -1.65% | [5] 15.4%

COc1ccc2c(CC(=O)O)cc(=O)oc2c1
inactive: [1] 12.2% | [2] -22.8% | [3] 15.4% | [4] 8.95% | [5] 14.2%

CC1CC(C2=CC=CCS2)=Nc2ccccc2S1 (stereo not given)
inactive: [1] -8.25% | [2] -16.2% | [3] 33.5% | [4] 5.3% | [5] 18.8%

OCC1=CC(c2ccccc2)(c2ccccc2)c2ccccc21
active: [1] 95.2% | [2] 96.3% | [3] 96.7% | [4] 95.5% | [5] 95.4%

Nc1nc2c(ncn2C2OCC(O)C(O)C2O)c(=O)[nH]1 (stereo not given)
inactive: [1] 15.6% | [2] -9.7% | [3] -13.8% | [4] 0.75% | [5] -2.3%

CCCCCCCCCCOC1C(C(C)OCCCN(C)C)OC2OC3(CCCCC3)OC21 (stereo not given)
active: [1] 91.8% | [2] 93.3% | [5] 86.2%
inactive: [3] 40.7% | [4] -31.6%

CCCC(O)CO (stereo not given)
inactive: [1] 5.55% | [2] 1.9% | [3] 0.15% | [4] -0.5% | [5] 40.2%

COC(=O)CNC(=O)C1CSC(C)(C)N1 (stereo not given)
inactive: [1] -5.9% | [2] -6.65% | [3] -15.7% | [4] -1.05% | [5] -9.15%

COS(=O)(=O)C=C(c1ccccc1)c1ccccc1
inactive: [1] 12.8% | [2] -27.1% | [3] 15.7% | [4] 6.4% | [5] -1.95%

OC[C@@H](O)[C@H]1NC[C@@H](O)[C@H]1O
inactive: [1] -45.1% | [2] -57.1% | [3] -50.1% | [4] -26.1% | [5] -17.9%

COc1c(C)cc(-c2cc(C)c(OC)c(C)c2)cc1C
inactive: [1] -3.45% | [2] 8.05% | [3] 1.7% | [4] -8.8% | [5] -3.55%

COc1cc(NC(C)CNC(C)C)c2ncccc2c1 (stereo not given)
inactive: [1] -15.7% | [2] -4.85% | [3] -2.1% | [4] 7% | [5] 2.1%

CC1CC=CCC1COB(OCC1CC=CCC1C)OCC1CC=CCC1C (stereo not given)
inactive: [1] 22.8% | [2] -21.5% | [3] 29.1% | [4] 24.3% | [5] -0.25%

CCOc1cccc(N)c1
inactive: [1] -69.2% | [2] -20.7% | [3] -55.5% | [4] -41.7% | [5] -80.2%

Cc1ncc(CSCC(=O)O)c(N)n1
inactive: [1] 3.5% | [2] -16.1% | [3] -5.05% | [4] -8.7% | [5] -8.55%

c1ccc2c(c1)Nc1nc3ccccc3nc1N2
inactive: [1] -40% | [2] -5.7% | [3] -33.8% | [4] -8% | [5] 16.9%

COC(=O)[C@]12CCC(C)(C)C[C@H]1C1=CC[C@@H]3[C@@]4(C)CC[C@H](OC5OC(CO)C(O)C(O)C5OC5OC(CO)C(O)C(O)C5O)C(C)(C)[C@@H]4CC[C@@]3(C)[C@]1(C)CC2 (stereo not given in full)
active: [1] 89% | [2] 90.8% | [3] 91.4% | [4] 90.9% | [5] 89.5%

O=c1[nH]cc(F)c(=S)[nH]1
inactive: [1] -9.85% | [2] -16.5% | [3] -5.9% | [4] 6.2% | [5] -23.9%

Cc1ccc(-c2c(C#N)c(-c3ccc(Cl)cc3)c(C#N)c(=O)n2NS(=O)(=O)c2ccc(C)cc2)cc1
inactive: [1] 20.9% | [2] 19.8% | [3] 30.4% | [4] 15.7% | [5] 13.2%

COc1ccc(C)cc1Sc1ccc(C)cc1[N+](=O)[O-]
inactive: [1] -6.2% | [2] -6.7% | [3] -3.2% | [4] 10% | [5] -22.9%

COc1ccc(C(SCC(N)C(=O)O)(c2ccccc2)c2ccccc2)cc1 (stereo not given)
inactive: [1] 32.8% | [2] -11.7% | [3] 37% | [4] 10.8% | [5] 54.6%

COc1ccc(C(=O)CC(C#N)c2ccccc2Cl)cc1 (stereo not given)
inactive: [1] 19.8% | [2] 39% | [3] 41.2% | [4] 64% | [5] 8.6%

CC1=C(/C=C/C(C)=C\c2cc(C)cc(=O)o2)C(C)(C)CCC1
inactive: [1] 23.1% | [2] -1.5% | [3] 8.7% | [4] 5.75% | [5] 16.9%

CC(=O)Oc1cc2c(cc1C(NC(N)=O)c1ccc3c(c1)OCO3)OCO2 (stereo not given)
inactive: [1] 1.95% | [2] 2.7% | [3] 1.55% | [4] 16.4% | [5] 12.4%

CC(O)CN1CCN(CC(C)O)C(C)C1 (stereo not given)
inactive: [1] -10.1% | [2] 1.65% | [3] 0% | [4] -7.2% | [5] 4.75%

CCCC[Si]CCCC
inactive: [1] 14.8% | [2] 10% | [3] 1.1% | [4] 4.5% | [5] 11.2%

COc1cccc2c1OC(=O)C(S(=O)(=O)c1ccccc1)C2 (stereo not given)
inactive: [1] -7.8% | [2] -3.95% | [3] 5.5% | [4] -7.25% | [5] -3.65%

CC(C)(Oc1ccc(/C=C/C(=O)c2ccccc2)cc1)C(=O)Nc1c(Cl)cccc1Cl
inactive: [1] -6.6% | [2] -46.6% | [3] -3.15% | [4] -13.1% | [5] -1.45%

CS(=O)(=O)Nc1ccc(NS(C)(=O)=O)cc1
inactive: [1] 1.6% | [2] 17.5% | [3] 4.45% | [4] 2.9% | [5] -13.2%

COc1ccc(-c2cc3cc(Cl)cc(Cl)c3oc2=O)cc1OC
inactive: [1] -13.6% | [2] -8.6% | [3] -17.8% | [4] -3.25% | [5] -16.1%

CC1(C)CCC2(CC1)CC[N+](C)(CCC[N+](C)(C)C)CC2
inactive: [1] -26.6% | [2] -8.4% | [3] -10.8% | [4] 8.7% | [5] -11.2%

CC1(C)C2CC3C(CCC4C(=O)OC(=O)C43)C1C2 (stereo not given)
inactive: [1] -1.2% | [2] 10.2% | [3] -3.8% | [4] -4.3% | [5] -2.35%

COc1ccc2nc3cc(Cl)ccc3c(NN3CCN(CCO)CC3)c2c1
inactive: [1] -24.1% | [2] -7.9% | [3] -20.1% | [4] 2.3% | [5] -3.6%

O=C1c2ccccc2C(=O)c2c1cc1c(c2O)OCO1
inactive: [1] 23.4% | [2] 13.4% | [3] 20.1% | [4] -38% | [5] 46.9%

CCOC(=O)C(OCC1CC=CCC1)Sc1ccccc1 (stereo not given)
inactive: [1] 10.6% | [2] -24.6% | [3] -4.95% | [4] -9.7% | [5] -13.9%

Nc1cc(N)[nH]c(=S)n1
inactive: [1] 16.8% | [2] 10.2% | [3] 13.9% | [4] -3.95% | [5] -2.35%

Cc1ccc(C)c(C2NC(=O)c3ccccc3N2)c1 (stereo not given)
inactive: [1] -15.8% | [2] -9.25% | [3] -44.8% | [4] -52.2% | [5] -19.8%

Cc1cc(N(CCC#N)CCC#N)ccc1/C(N=Nc1ccc(Cl)cc1)=N\NC(=O)c1ccccc1
inactive: [1] 1.3% | [2] -2.65% | [3] -0.5% | [4] -7.3% | [5] -31.1%

CC[n+]1c(COCCOc2ccccc2)sc2cc3c(cc21)OCO3
inactive: [1] -23.4% | [2] -11.4% | [3] -0.35% | [4] 2.55% | [5] -18.1%

O=C(C/C(=N\NC(=O)C[n+]1ccccc1)C(=O)Nc1nc2ccc([N+](=O)[O-])cc2s1)CC(c1ccccc1)c1c(O)c2ccccc2oc1=O (stereo not given)
inactive: [1] 3.65% | [3] -17.2% | [6] 1.6% | [4] 7.3% | [5] -4.85%

Brc1cccc[n+]1CCC[n+]1ccccc1Br
inactive: [1] 14.8% | [3] 28.2% | [6] 33.2% | [4] 19.4% | [5] 15.8%

CN1CC[C@H]([C@@H](O)c2ccccc2)C1=O
inactive: [1] 4.95% | [3] -3.5% | [6] -34.4% | [4] 0.35% | [5] 5.7%

COc1cccc2c(NCCCCCO[N+](=O)[O-])cc[n+](C)c12
inactive: [1] 25.7% | [3] 9.85% | [6] 8.7% | [4] 16.6% | [5] 29.1%

Cc1cc(Cc2ccc(NC(=O)N3CC3)c(C)c2)ccc1NC(=O)N1CC1
inactive: [1] -2.95% | [3] -6.8% | [6] 0.25% | [4] 10.8% | [5] -18.9%
